# Results from PubChem BioAssay (NCI).
# This is part of a sample that, as a whole, favours compounds with a hit. Of some 83,000 tested, about 20% had one in any assay.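 How to read the values: 0–100, growth inhibition (40 = 60% inhibited); 0, no net growth; -100 to 0, cell death (-40 = 40% of starting cells died; -100 = all dead).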 Calls of active or inactive are those of the source. Rule for the calls: active = growth percent below 10; inactive = the rest.
# System: HOP-62 NSCLC
# Experiment: NCI-60 one-dose screen, 48 h (100 = growth as untreated, 0 = no growth, -100 = all killed)
# Details: 10 µM unless noted
row,SMILES,growth
1,CC(O)c1cc2ccccc2c(=O)o1 (centres undefined),105% (inactive)
2,NC/C(=C/F)COc1ccc2nc(NCc3cccnc3)oc2c1,77% (inactive)
3,Cc1ccc(NC(=O)N[C@@H](Cc2cc(F)cc(F)c2)C(=O)NC2C(=O)N3C[C@H](O)C[C@H]3C(=O)N3CCCC[C@H]3C(=O)N[C@@H](CO)C(=O)N3C[C@H](C)C[C@H]3C(=O)O[C@H]2C)c(F)c1 (some centres undefined),48.3% (inactive)
4,O=c1[nH]c2ccccc2cc1CSc1ccccc1Nc1nccc(-c2ccc(Cl)cc2)n1,95.6% (inactive)
5,CCn1c(SCC(=O)Nc2cccc(C(=O)/C=C/c3ccc(Br)cc3)c2)nc2ccccc2c1=O,98.8% (inactive)
6,Fc1ccc(-c2cc3nc(C(Cl)Cl)nc(-c4ccc(F)cc4)n3n2)cc1,-27.6% (active)
7,CCNC(=O)N1CCc2cc(OC)c(OCCc3ccc(OC)cc3)cc2C1c1ccc(OC)cc1C (centres undefined),20.3% (inactive)
8,C#CCOC(=O)[C@@H]1CCCN1CC#C,101% (inactive)
9,CCNC(=O)N1CCc2cc(OC)c(OCCc3ccc(OC)cc3)cc2C1c1ccc(Cl)cc1C (centres undefined),27.7% (inactive)
10,COc1cc2nc(Cl)nc(Nc3cccc(C4=Nc5c(N)nc(N)nc5NC(c5ccc(Br)cc5)C4)c3)c2cc1OC (centres undefined),43.5% (inactive)
11,COc1ccc(C(=O)CSc2nc3c(c(Nc4ccc(S(N)(=O)=O)cc4)n2)CCCC3)cc1,115% (inactive)
12,Nn1c(N/N=C/c2nc3ccccc3s2)n[nH]c1=S,74.8% (inactive)
13,Cc1ccc(NC(=O)CNc2cc(C(N)=O)cc(F)c2C)c(Cl)c1,71.8% (inactive)
14,Cc1cccc2c3c(sc12)C(c1ccc(Cl)cc1)c1c(nc(CC(=O)Nc2ccccc2)[nH]c1=O)O3 (centres undefined),59.8% (inactive)
15,C=C(C=O)[C@@H]1CC[C@]2(C)[C@H](C(=O)C=C3[C@H]4C[C@](C)(C(=O)OC)CC[C@]4(C)CC[C@]32C)[C@@]1(C)CCC#N,41.2% (inactive)
16,Nc1nc(-c2cccc([N+](=O)[O-])c2)c(N=Nc2ccccc2)s1,80.6% (inactive)
17,CC(=O)C1=C(C)NC(NNC(N)=S)=NC1c1ccccc1 (centres undefined),71.8% (inactive)
18,COc1cc(OC)c(S(N)(=O)=O)cc1C(C)=O,113% (inactive)
19,CCOC(=O)c1c(Nc2ccccc2)nn2c(-c3ccc(OC)cc3)ccnc12,95.3% (inactive)
20,O=C(CCn1c[n+](CC(=O)c2ccc(-c3ccccc3)cc2)c2ccccc21)Nc1cccc2cccnc12,94.4% (inactive)

row,SMILES,growth
1,N#C/C(=C\c1ccc(-c2ccc(Cl)cc2Cl)o1)c1ccc(F)cc1,82.2% (inactive)
2,O=S(=O)(Nc1ccc2c(c1)OCO2)c1ccc(-c2cnc(C3CC3)o2)cc1,43.3% (inactive)
3,COc1ccc(/C=C/C(=O)c2cc(S(N)(=O)=O)c(OC)cc2OC)cc1,83% (inactive)
4,CS(=O)(=O)c1ccc(-n2cc(/C=N/O)c(-c3ccccc3)n2)cc1,89.5% (inactive)
5,COc1ccc2c(c1)c(-c1cc(N)n3nc(-c4cn(C)c5ccc(OC)cc45)cc3n1)cn2C,103% (inactive)
6,C#CC(=O)N(c1ccc(OC)cc1OC)C(C(=O)NCC(=O)OCC)c1cccs1 (centres undefined),102% (inactive)
7,C=CCn1c(SCC(=O)Nc2ccc(C(=O)/C=C/c3cc(OC)c(OC)c(OC)c3)cc2)nnc1-c1c[nH]c2ccccc12,70.5% (inactive)
8,CC(C)(C)CC(C)(C)n1nnnc1C(Nc1nccs1)c1cc2cccc3ccc4cccc1c4c32 (centres undefined),89% (inactive)
9,Cc1ccc2c(c1)C(=O)/C(=C/c1cccc(F)c1)S2,109% (inactive)
10,CC1(COc2ccc3ncc(C#Cc4cncc(C(=O)Nc5cccc(C(F)(F)F)c5)c4)n3n2)COC1,63.7% (inactive)
11,O=C(Nc1nonc1-c1ccccc1)c1ccc(C(F)(F)F)cc1,81.5% (inactive)
12,CN1CCN(Cc2ccc(NC(=O)c3cncc(C#Cc4cnc5ccc(N6CCN(C)CC6)nn45)c3)cc2C(F)(F)F)CC1,28.8% (inactive)
13,COc1cccc2c1CN(C(=O)c1ccc(O)c(C(=O)N3Cc4ccc(OCCC[P+](c5ccccc5)(c5ccccc5)c5ccccc5)cc4C3)c1)C2,102% (inactive)
14,CCCSc1nc(Nc2ccc(/C(C)=N\NC(N)=S)cc2)c(C#N)c(-c2ccccc2)n1,84.2% (inactive)
15,C[C@H]1c2[nH]c3ccccc3c2C[C@H]2C(=O)N(CCCCCCC(=O)NO)CC(=O)N21,88.7% (inactive)
16,CC1(C)CC[C@]2(C(=O)N3CCOCC3)CC[C@]3(C)C(=CC[C@@H]4[C@@]5(C)C/C(=C/c6ccccn6)C(=O)C(C)(C)[C@@H]5CC[C@]43C)[C@@H]2C1,78.5% (inactive)
17,C=C(C)[C@@H]1CC[C@]2(COC)CC[C@]3(C)[C@H](CC[C@@H]4[C@@]5(C)CCCNC(C)(C)[C@@H]5CC[C@]43C)[C@@H]12,71.1% (inactive)
18,COc1cc(-c2nn(C(C)(C)C)cc2-c2ccnc(NCCCNS(=O)(=O)c3ccccc3)n2)ccc1Cl,72.8% (inactive)
19,Cc1cc(C)c(N2C(=O)CC(Nc3ccc(Cl)cc3Cl)C2=O)c(C)c1 (centres undefined),104% (inactive)
